# M1 antagonist: blocks the rat M1 muscarinic receptor response to acetylcholine. CHO-M1 cells, Fluo-4 calcium, ACh EC80 antagonist mode; stronger effect = lower value. B-score at 10 µM. 64,000 compounds, 3.4% hits. AID 628;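 active = calcium fluorescence response, raw or row-and-column corrected B-score, differing from the plate sample mean either way at a set confidence level, mostly lower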
# Target sequence (P08482 whole entry, looked up): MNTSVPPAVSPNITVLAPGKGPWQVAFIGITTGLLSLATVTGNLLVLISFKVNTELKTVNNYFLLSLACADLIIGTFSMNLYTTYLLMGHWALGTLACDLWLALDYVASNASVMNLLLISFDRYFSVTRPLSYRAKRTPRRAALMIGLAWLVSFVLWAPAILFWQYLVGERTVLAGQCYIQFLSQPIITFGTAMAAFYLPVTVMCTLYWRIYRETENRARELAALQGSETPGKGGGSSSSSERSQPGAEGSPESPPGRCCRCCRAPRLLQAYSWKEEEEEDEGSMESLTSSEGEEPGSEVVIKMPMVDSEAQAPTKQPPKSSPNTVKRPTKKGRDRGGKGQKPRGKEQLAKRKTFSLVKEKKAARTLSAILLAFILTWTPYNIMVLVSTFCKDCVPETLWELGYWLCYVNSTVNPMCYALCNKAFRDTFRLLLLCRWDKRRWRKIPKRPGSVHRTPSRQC
# D1 mod: allosterically modulates the human D1 dopamine receptor. P21728. HEK293 D1, CRE-luciferase, dopamine EC30 potentiation; actives deviate in either direction. B-score at 10 µM. 58,000 compounds, 5.9% hits;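 active = luminescence count or its row- and column-corrected plate score outside the 99.7% band of the plate's sample wells, on either side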
# WNV NS2B-NS3 inh: WNV NS2B-NS3 proteinase inhibition; P06935; WNV NS2B-NS3 protease, fluorogenic substrate Ex360/Em465; stronger effect = lower value; z-score (test concentration not listed); 65,000 compounds, 0.18% hits; AID 577; in the data active = z-score below about -3
# M1 agonist: agonists of M1 muscarinic receptor; CHO-M1 cells, Fluo-4 calcium fluorescence, agonist mode; stronger effect = higher value; B-score at 10 µM; 64,000 compounds, 3% hits; AID 626;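 active = fluorescence rise, raw or as B-score row- and column-corrected plate score, outside the 99.7% band of its plate's samples, either direction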
# Htt clearance: compounds clearing mutant huntingtin protein; HeLa Exon1htt(103Q)mCFP, aggregate imaging; zero = plate's median compound well; inhibition, % at 1.5 µM; 47,000 compounds, 0.42% hits; AID 853;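 active = inhibition of aggregate fluorescence above about 70%, also judged a hit by eye on the cell image, limit read from the data, passing the limit was not always enough; inconclusive = no rule stated for this call; inactive = not judged a hit on image review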;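 also: cells exposed to compound for three days before fixation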
# D1 mod confirm: D1 receptor (human) allosteric modulation, confirmed; 2,200 compounds, 88% hits; luminescence at 10 µM; shares compounds with D1 mod; HEK293 D1 CRE-luciferase, dopamine EC30 potentiation; stronger effect = higher value;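 active = luminescence in either of two replicates above the same-plate mean plus 3 SD of the low-dose dopamine control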
# D1 ag no DA: secondary test of D1 modulators: activity without dopamine; shares compounds with D1 mod; HEK293 D1 CRE-luciferase, luminescence, no dopamine; stronger effect = higher value; luminescence at 10 µM; 1,900 compounds, 0.8% hits; in the data active = luminescence above about 3900
# Isoprot counter: isoproterenol response counter-screen activity for D1 modulators. shares compounds with D1 mod. HEK293 D1 CRE-luciferase, isoproterenol EC30 counter-screen. calls only at 10 µM. 2,200 compounds, 63% hits. AID 647;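 active = luminescence in either replicate above plate mean of wells with a partly effective reference agonist dose plus 3 SD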;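 also: isoproterenol raises cAMP through native beta-adrenoceptor Gs so signal bypasses D1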
# Numbers stand for hits; 0 = inactive; ? = inconclusive; - = no result given; + = active, no number. Only some compounds are listed: those with a hit (about 8.9% of all), similar ones and a draw of the others.
SMILES,M1 antagonist,D1 mod,WNV NS2B-NS3 inh,M1 agonist,Htt clearance,D1 mod confirm,D1 ag no DA,Isoprot counter
CC1=C(C(=O)N2CCCCC2)C(c2cccs2)C2=C(CCCC2=O)N1 (stereo not given),0,0,0,0,0,-,-,-
C=CCn1c(SCC(=O)Nc2sc(C)c(C)c2C(=O)OCC)nnc1-c1sc(N)nc1C,0,2.71,0,0,0,10116,0,0
CCc1nc(SCCO)c2oc3ccccc3c2n1,0,10,0,0,0,17028,-,+
O=C1COc2ccccc2N1Cc1ccccc1Cl,0,4.9,0,0,-,7968,0,0
Cc1cc(Oc2ccccc2)nc(N)n1,0,4.01,0,0,0,9044,-,+
CCOC(=O)c1c(C)n(C)c2ccc(O)c(CN3CCCCC3)c12,0,0,0,0,0,-,-,-
CCOC(=O)c1ccc(-n2c(C)nc3ccccc3c2=O)cc1,0,0,0,0,0,-,-,-
O=C(Cn1cnc([N+](=O)[O-])c1)Nc1cc(Oc2ccc(Cl)cc2Cl)cc([N+](=O)[O-])c1,-,-,-,-,0,-,-,-
Nc1nnc(CSCc2ccc(F)cc2)s1,0,0,0,0,-,-,-,-
O=S(=O)(NCCOCC(F)(F)F)c1ccc2oc3ccccc3c2c1,0,0,0,0,0,-,-,-
CCN1CCN(CC(O)COCc2ccccc2)CC1 (stereo not given),0,0,0,0,-,-,-,-
NC(=O)c1sc2nc3c(c(-c4cccnc4)c2c1N)CCC3,-,-,-,-,0,-,-,-
C=CCn1c(=O)c2ccccc2n2c(SCc3nnc(-c4ccccc4Br)o3)nnc12,0,0,0,0,-,-,-,-
CCOc1nc(C)ccc1-c1noc(-c2ccccn2)n1,0,8,0,0,0,16720,0,+
COC(=O)C(C)NS(=O)(=O)c1ccc(NC(C)=O)cc1 (stereo not given),0,0,0,0,0,-,-,-
CN=C1SC(CC(=O)Nc2sc(C)c(C)c2C(=O)OC)C(=O)N1C (stereo not given),0,3.44,0,0,-,8820,0,+
c1ccc(Cc2nn3c(COc4ccccc4)nnc3s2)cc1,0,9.15,0,0,0,17316,0,+
CCOC(=O)c1ccc(Oc2nc(NC)nc(SC)n2)cc1,0,7.95,0,0,0,17796,0,0
COc1ccc(CN2C(=O)CCC2(C)C(=O)NC2CCCCCC2)cc1 (stereo not given),0,0,0,0,0,-,-,-
COC(=O)CSC1=C(C#N)C(c2cccc(OC)c2)CC(=O)N1 (stereo not given),0,1.95,0,0,0,0,0,0
COc1ccc(CCNC(=O)c2cc(-c3ccccc3O)n[nH]2)cc1OC,0,4.41,0,0,0,8340,0,+
Cn1c(SCC(=O)N2CCOCC2)nc2sc3c(c2c1=O)CCCC3,0,0,0,0,-,-,-,-
C=CCc1c(C)nc(SC)nc1Nc1ccc(C(C)=O)cc1,0,4.1,0,0,0,10112,0,+
Cc1ccccc1-c1nnc2s/c(=C\c3ccc(N(C)C)cc3)c(=O)n12,0,0,0,0,-,-,-,-
Clc1ccc(-n2c(SCc3nc4ccccc4[nH]3)nnc2-c2ccncc2)cc1,-,-,-,-,0,-,-,-
SMILES,M1 antagonist,D1 mod,WNV NS2B-NS3 inh,M1 agonist,Htt clearance,D1 mod confirm,D1 ag no DA,Isoprot counter
CCNc1nc(SCC(=O)OC)nc(N2CCOCC2)n1,0,6.41,0,0,-,18868,0,+
CC1(C)CC(=O)c2cc(OCC(=O)NCCCN3CCN(c4ccccc4F)CC3)ccc2O1,0,5.6,0,0,0,6164,-,+
COc1cccc(-c2cc(C(=O)Nc3cnn(Cc4ccccc4C)c3)no2)c1,0,0,0,0,0,-,-,-
CCCn1c2c(c(O)c(C(=O)Nc3ccccc3)c1=O)CCCC2,0,0,0,0,-,-,-,-
COC(=O)c1ccccc1NC(=O)C1CC(=O)N(c2ccccc2)C1 (stereo not given),0,0,0,0,0,-,-,-
CCN(CC)C(=O)C1=C(C)NC(=O)NC1c1c(F)cccc1Cl (stereo not given),0,0,0,0,0,-,-,-
CSc1nc(-c2ccco2)nn1S(=O)(=O)c1ccccc1,0,6.62,0,0,0,19196,0,+
CCOC(=O)c1cnc2ccc(C(=O)OC)cc2c1NCc1ccco1,0,0,0,0,-,-,-,-
CC(C)Cn1nc(NC(=O)C2CCCO2)c2cc3ccccc3nc21 (stereo not given),0,11.7,0,0,0,16892,-,+
c1csc(-c2nc3nc4ccccc4nc3n2Cc2ccc3c(c2)OCO3)c1,0,8.9,0,0,0,10488,0,+
CC(C)(C)c1cc(NC(=O)COC(=O)C2CC2)n(-c2ccccc2)n1,0,0,0,0,0,-,-,-
CCCCNC1=C(Br)C(=O)CC(C)(C)C1,0,-,0,0,-,-,-,-
Cc1cc(C)n(-c2nnc3n2N=C(c2c[nH]c4ccccc24)CS3)n1,0,9.81,0,0,0,10564,0,+
Cc1cc(-n2nc(C)cc2C)nc(NS(=O)(=O)c2ccccc2)n1,0,3.8,0,0,-,10456,0,0
Cc1ncsc1CCSc1nc2ccccc2c(=O)n1C,0,5.3,0,0,0,10832,-,+
Cc1cc(C)nc(SCc2nc(N)nc(-c3ccccc3O)n2)n1,0,13,0,0,0,17172,0,+
Cc1cc(F)ccc1S(=O)(=O)Nc1c(C)n(C)n(-c2ccccc2)c1=O,0,5,0,0,0,0,0,0
CCC(NC(=O)Nc1nccs1)(C(F)(F)F)C(F)(F)F,0,0,0,0,-,-,-,-
COc1ccc(CN2C(=O)c3cccnc3C2Nc2ccc(OC)c(Cl)c2)cc1 (stereo not given),0,7.6,0,0,-,13912,-,+
CN1C(=O)c2c(sc3c2CC(C)(C)SC3)N2CCN=C12,0,0,0,0,-,-,-,-
Cc1cccc(NC(=O)Cn2c(=O)n(Cc3ccco3)c(=N)c3c4c(sc32)COC(C)(C)C4)c1,0,8.9,0,0,-,6860,0,+
CCC1C(C#N)=C(N)OC2=C1C(=O)CC(C)(C)C2 (stereo not given),0,0,0,0,-,-,-,-
CCOc1ccccc1NC(=O)C1C2C=CC(O2)C1C(=O)O (stereo not given),0,4.8,0,0,0,0,0,0
CCOc1ccccc1NC(=O)C1C2C=CC(C2)C1C(=O)O (stereo not given),-,-,-,-,0,-,-,-
CCOC(=O)c1sc(C)c2c1NC1(CCCCC1)NC2=O,0,6.2,0,0,-,14036,-,+
CCOc1ccc(NS(=O)(=O)c2ccc3[nH]cc(C(=O)NCC4CCCO4)c(=O)c3c2)cc1 (stereo not given),0,0,0,0,0,-,-,-
Nc1nc(NCc2ccccc2)nc(-c2ccccc2)n1,0,21,0,0,-,23340,-,+
